Hits are enriched below; roughly 12% of the tested compounds scored in any of these assays.
Pf growth 96h – P. falciparum growth inhibition at 96 hours | P. falciparum luciferase reporter growth, 96 h | Potency, µM (highest dose often 28.7 µM), without a hit: at the top dose activity change, negative = inhibition, hits mostly inhibitors | actives 6.9% (n = 320,000); further: on the % scale 0 is the no-effect control and ±100 the full control effect
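Delayed-death screen, second-generation endpoint: infected erythrocytes, 2% hematocrit, 0.05% parasitemia final; 96 hours at 37 C, 5% CO2; luciferase detection reagent; luminescence decrease equals reduced growth.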
Pf growth 48h – inhibits P. falciparum growth in the first generation, 48 h; P. falciparum luciferase growth in erythrocytes, 48 h; Potency, µM (top dose mostly 28.7 µM), for the others: at the highest dose activity change, negative = inhibition, most hits filed as inhibitors; actives 5.9% (n = 310,000); AID 504832; further: on the % scale 0 is the no-effect control and ±100 the full control effect
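First compound was added to culture medium, then infected red cells at 0.1% parasitemia and 2% hematocrit (final). After incubation at 37 C under 5% CO2, luciferase detection reagent was dispensed and light output recorded.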
Sm TGR block – S. mansoni TGR enzyme inhibition; purified TGR, DTNB reduction, TNB absorbance 405 nm; Q962Y6; actives 3% (n = 360,000); Potency, µM (titrated, usually from 114 µM), for the others: at the top dose activity change, negative = inhibition, actives largely listed as inhibitors; further: on the % scale 0 is the no-effect control and ±100 the full control effect; nearly all actives have a fitted effect of over 60% in size
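TGR 20 nM + NADPH 100 uM (dispensed conc.), cpd preinc 15 min RT; start with NADPH (500 uM addition) then DTNB (15 mM addition). Kinetic TNB absorbance, 405 nm filter. Four-parameter Hill fit across titration.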
SARS PLpro yeast – SARS-CoV PLP inhibition in yeast | S. cerevisiae expressing SARS-CoV PLpro, growth rescue | actives 0.19% (n = 330,000) | AID 485353 | Potency, µM (top dose mostly 32.9 µM), inactives show at the top dose activity, positive = growth rescue, hits mostly activators; calls by dose curve; further: 0% is about no effect; nearly all actives have a fitted effect of over 55% in size
Numbers without * were called inactive; ? = inconclusive; / = no result given; [ ] = remark or other dose. Unless noted, the call rests on the fitted dose curve; in most records, active means well fitted curve in the direction sought with a large enough effect; inconclusive means small, poorly fitted or top-dose-only effect, or another doubt; inactive means no such curve, though single readings can be large; an effect the other way counts as inactive or inconclusive. Potency means the concentration at half of the fitted maximal effect.

SMILES	Pf growth 96h	Pf growth 48h	Sm TGR block	SARS PLpro yeast
COc1ccc(CNC(=O)CN2C(=O)COc3ccc(S(=O)(=O)N4CCC(C)CC4)cc32)cc1	13µM*	-14%	-1%	0%
CCCC(C)C(=O)Nc1ncc(S(=O)(=O)c2ccc([N+](=O)[O-])cc2)s1 (stereo not drawn)	?	1.7µM*	-6%	?
CCN1C(=NCC2CC2)N[C@@H](c2cccc(C(F)(F)F)c2)C(C(=O)OC)=C1C	12µM*	?	?	1%
Cc1ccccc1NCc1nc2ccccc2n1C	0%	155%	0%	-6%
CN(C)CCN1C(=O)c2oc3ccccc3c(=O)c2C1c1cccc(Br)c1 (stereo not drawn)	?	?	9%	3%
CCC(Sc1nc(N)cc(N)n1)C(=O)O (stereo not drawn)	3.3µM*	/	-21%	2%
CCN1C(=NCCOC)N[C@@H](c2cccc(C(F)(F)F)c2)C(C(=O)OC)=C1C	2.1µM*	-24%	-18%	-2%
CCCC(=O)Nc1cc(C(F)(F)F)ccc1N1CCOCC1	-13%	?	4%	-4%
CC(=O)NCCc1ccc(S(=O)(=O)N2CCN(c3nc(-c4ccccc4)c(C)s3)CC2)cc1	4.1µM*	3.7µM*	9%	-1%
Cc1sc2nc(CSCC(=O)Nc3ccccc3C#N)[nH]c(=O)c2c1C	5.2µM*	-8%	-18%	9%
Cc1cc(C)cc(NC(=O)CSc2nc3ccccc3nc2N2CCCCC2)c1	9.3µM*	?	5%	3%
CCc1cc(-c2[nH]ncc2-c2ccc([N+](=O)[O-])cc2)c(O)cc1OC	-29%	4.7µM*	6%	-12%
Cc1sc2ncnc(N/N=C/c3cccc(O)c3)c2c1C	35%	64%	1%	22%
C#CCOCCOCCOCCNc1nc(N2CCN(C(=O)CCCCCCCCCCNC(=O)[C@H](CCCCN)n3cc(C)nn3)CC2)nc(N2CCN(C(=O)CCCCCCCCCCNC(=O)[C@H](CCCCN)n3cc(CCCC(=O)O)nn3)CC2)n1	?	10µM*	?	6%
CC(C)(C)C1c2[nH]c3ccccc3c2CCN1CCCn1cccn1 (stereo not drawn)	5.9µM*	?	40µM*	1%
C=CCn1c(SCC(=O)NCCCC)nc2scc(-c3ccco3)c2c1=O	?	13µM*	14µM*	8%
Cc1noc(C)c1COc1ccccc1C(=O)NCCOc1ccccc1F	-38%	-11%	4%	13%
Cc1nn2c(COc3ccc(NC(=O)c4ccccc4)cc3)nnc2c2ccccc12	6.6µM*	?	0%	15%
Cc1ccc(-n2nc3c(=O)n(CCCC(=O)NCc4cccc(Cl)c4)nc(C)c3c2C)cc1	?	9.3µM*	5%	-2%
CC1(C)Cc2c(cnn2-c2ccc(F)cc2)C(NC(=O)CCCN2CCCCC2=O)C1 (stereo not drawn)	13µM*	-25%	-12%	-2%
COc1ccc(N2CCN(C(=O)c3ccc(-c4nc(COc5ccccc5)c(C)o4)cc3)CC2)cc1	/	/	-9%	/
Cc1cccc(NC(=O)CN2C(=O)N/C(=C/c3ccc(C)o3)C2=O)c1	26%	5%	50µM*	13%
O=C(NC(Cc1ccccc1)C(=O)O)/C(=C\c1ccco1)NC(=O)c1ccccc1 (stereo not drawn)	2.6µM*	40%	-27%	0%
CCC(C(=O)NC1CCCC1)N(C(=O)Cn1nnc(-c2cccs2)n1)c1cnc2ccccc2c1 (stereo not drawn)	-2%	12µM*	-19%	-4%
O=C(COc1ccc(Br)cc1CO)Nc1ccc(F)cc1	-11%	-9%	-2%	-11%
SMILES	Pf growth 96h	Pf growth 48h	Sm TGR block	SARS PLpro yeast
O=C(CSc1nnc(NC(=O)C2CC2)s1)NCc1ccc(F)cc1	4%	23%	-23%	-9%
COc1cc(NS(=O)(=O)c2c(C(=O)N3CCCCC3)c(C)n(C)c2C)cc(OC)c1OC	/	/	4%	/
Cc1cc(NC(=O)c2c(F)cccc2Cl)n(-c2nc3ccccc3[nH]2)n1	/	10µM*	-5%	-7%
CCn1c(=O)cc(SCC(=O)NCc2cccnc2)c2ccccc21	9.3µM*	36%	9%	0%
CCC(=O)N1N=C(c2cccs2)CC1c1ccc(C)cc1 (stereo not drawn)	?	-15%	-16%	-2%
COC(=O)CC1Oc2ccccc2-n2cc(-c3ccc(Cl)cc3)nc21 (stereo not drawn)	/	/	3%	/
COc1ccc(C(=O)/C=C/c2cc(C(=O)O)cc3c2OCOC3)c(O)c1	-10%	?	?	1%
O=c1[nH]c(=S)n(C2CC2)c(O)c1/C=N/Nc1ccccc1	23%	-4%	20µM*	-23%
CCOCCCNC(=O)c1ccc(N2CCOCC2)c(NS(=O)(=O)c2ccc(OC)cc2)c1	7%	2%	4%	-1%
CCCCCCC(=O)Nc1nc(C)c(-c2csc(Nc3ccccc3OC)n2)s1	3.7µM*	?	0%	3%
Cc1c(Cl)cccc1NS(=O)(=O)c1ccc2c(c1)C1C=CCC1C(c1ccc(C(=O)O)cc1)N2 (stereo not drawn)	?	17%	20µM*	2%
CCc1ccc2[nH]c3nc(SCC(=O)NCC4CCCO4)nnc3c2c1 (stereo not drawn)	0%	-2%	0%	2%
Cc1ccc(CNC(=O)CSc2nc(=O)n(Cc3ccco3)c3c2CCC3)cc1	/	/	40µM*	/
O=C(NCCC1=CCCCC1)C(=O)NCc1ccccc1	-17%	50%	14%	11%
CCn1c(/C=C\c2ccccc2C)nc2ccccc2c1=O	27%	?	10%	1%
COc1ccc([N+](=O)[O-])cc1C(=O)NCCOc1ccc(Cl)cc1	3%	/	-15%	-2%
CCOC(=O)c1c(NC(=S)N2CCN(C)CC2)sc2c1CCN(C(=O)OCC)C2	12µM*	13µM*	7%	0%
N#Cc1cn(-c2ccccc2)nc1-c1ccc2c(c1)OCCO2	-2%	142%	-3%	3%
CCOc1cc(/C=C2/C(=O)ON=C2C)ccc1O	0.093µM*	12%[0.00184 µM]	-15%	2%
COc1ccccc1C(=O)NCCn1cc(SCC(=O)NCC2CCCO2)c2ccccc21 (stereo not drawn)	10µM*	?	-8%	/
COc1ccc(N(CC(=O)NCc2ccco2)S(=O)(=O)c2ccc(OC)c(OC)c2)cc1	15µM*	/	-3%[11.4 µM]	10%
Cc1ccc(C(=O)Nc2ccccc2N2CCCCC2)cc1[N+](=O)[O-]	?	-18%	0%	1%
Cc1ccccc1CS(=O)(=O)Cc1ccc(C(=O)NCc2ccccn2)o1	1%	?	13µM*	-2%
COc1ccc(CNc2nc3c(c(=O)n(Cc4ccc(F)cc4)c(=O)n3C)n2C)cc1	-25%	9.3µM*	-3%	3%
CC1CCCC(NC(=O)COC(=O)/C=C/c2ccco2)C1C (stereo not drawn)	-23%	-10%	45µM*	-2%
COC(=O)c1ccccc1NC(=O)COC(=O)/C=C/c1ccco1	27%	18%	25µM*	-1%

Screens as filed in PubChem.
